Values joined by “and” are separate entries in the source; they are usually repeats but may differ in a detail not shown here. Equal values may be shown once. Some compounds were tested as several samples or in several runs, with calls that do not always agree. Active and inactive are the calls of the source. The calls were made as follows: active = hit-call score of the fitted dose curve at least 0.9, where 1 is the maximum; inactive = score below 0.9.
Key:
[1] = BSK_3C_Vis: BioMAP Diversity Plus: 3C Assay for Morphology Visualization (AID 2283025); conditions: primary human endothelial cells (HUVEC);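 also: fitted both ways so gain or loss versus DMSO counts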
How it was run: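 Human umbilical vein endothelial cells in the 3C system were imaged by light microscopy 24 h after chemical dosing to record cell morphology. Activity was fitted bidirectionally against DMSO as negative control and baseline; the endpoint serves as a background control.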

[2] = read-out: Transforming growth factor beta 1 (TGFb1), TGFB1 (gene 7040); assay: BSK_BE3C_TGFb1: BioMAP Diversity Plus: BE3C Assay for Transforming growth factor beta 1 (TGFb1) Biomarker Activity (AID 2283036); conditions: primary human bronchial epithelial cells; actives raise or lower the signal
How it was run: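 Human primary bronchial epithelial cells (BE3C system) were dosed with chemical and TGF-b1 levels measured by ELISA at 24 h. Activity was fitted bidirectionally relative to DMSO negative control as baseline.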

[3] = read-out: Interleukin-8 (IL8), CXCL8 (gene 3576); assay: BSK_CASM3C_IL8: BioMAP Diversity Plus: CASM3C Assay for Interleukin-8 (IL8) Biomarker Activity (AID 2283042); conditions: primary human coronary artery smooth muscle cells; actives raise or lower the signal;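 also: IL-8 protein level quantified by ELISA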
[4] = read-out: Urokinase-type plasminogen activator receptor (uPAR), PLAUR (gene 5329); assay: BSK_CASM3C_uPAR: BioMAP Diversity Plus: CASM3C Assay for Urokinase-type plasminogen activator receptor (uPAR) Biomarker Activity (AID 2283054); conditions: primary human coronary artery smooth muscle cells; actives raise or lower the signal;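 also: cell-surface uPAR protein level quantified by ELISA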
[5] = read-out: Transforming growth factor beta 1 (TGFb1), TGFB1 (gene 7040); assay: BSK_KF3CT_TGFb1: BioMAP Diversity Plus: KF3CT Assay for Transforming growth factor beta 1 (TGFb1) Biomarker Activity (AID 2283072); conditions: primary human keratinocytes with fibroblasts; actives raise or lower the signal
How it was run: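 Human keratinocyte plus foreskin fibroblast primary co-culture, dosed with chemical for 24 h. TGF-b1 quantified by ELISA. Activity fitted bidirectionally against DMSO negative control as baseline.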

CD40, CD40 (gene 958) = assay: BSK_SAg_CD40: BioMAP Diversity Plus: SAg Assay for CD40 Biomarker Activity (AID 2283088); conditions: primary human HUVEC with PBMC; actives raise or lower the signal
How it was run: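 Fluorescence ELISA read-out of CD40 from umbilical vein endothelium plus peripheral blood mononuclear cells, sampled 24 h after dosing. Values come from bidirectional curve fitting with DMSO as baseline.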

[6] = read-out: Monokine induced gamma interferon (MIG), CXCL9 (gene 4283); assay: BSK_SAg_MIG: BioMAP Diversity Plus: SAg Assay for Monokine induced gamma interferon (MIG) Biomarker Activity (AID 2283092); conditions: primary human HUVEC with PBMC; actives raise or lower the signal
How it was run: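 Values reflect bidirectional fitting of ELISA-measured MIG against DMSO vehicle, taken 24 h after dosing of a co-culture of human umbilical vein endothelial cells and peripheral blood mononuclear cells.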

[7] = BSK_SAg_Proliferation: Cell Proliferation Assessment in the BioMAP Diversity Plus: SAg Assay (AID 2283095); conditions: primary human HUVEC with PBMC;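 also: relative cell number as total protein by SRB absorbance in sub-confluent culture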
How it was run: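 Human umbilical vein endothelial cells co-cultured with peripheral blood mononuclear cells; total protein measured by sulforhodamine B staining (0.1% SRB after 10% TCA fixation), absorbance at 560 nm, at 96 h. Bidirectional fit against DMSO baseline.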

[8] = BSK_SAg_SRB: Viability Assessment in the BioMAP Diversity Plus: SAg Assay (AID 2283096); conditions: primary human HUVEC with PBMC;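 also: cells read one day after compound addition; hits may be either gain or loss of signal compared with DMSO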
How it was run: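 Human umbilical vein endothelial cells co-cultured with PBMC, read 24 h after compound dosing. Total protein measured by sulforhodamine B staining (0.1% SRB after 10% TCA fixation, absorbance 560 nm); bidirectional fit versus DMSO baseline.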

[9] = BSK_BT_PBMCCytotoxicity: PBMC Cytotoxicity Assessment in the BioMAP Diversity Plus: BT Assay (AID 2284225); conditions: primary human B cells with PBMC;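 also: PBMC viability measured by Alamar Blue dye reduction fluorescence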
How it was run: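 75,000 cells/well; cpd 1 h → SEB + TSST-1 (20 ng/mL final each) → 90 h → Alamar Blue 6 h → fluor. 546/580 nm. DMSO = neg. control/baseline.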

[10] = read-out: Secreted IgG (sIgG), gene 3500; assay: BSK_BT_sIgG: BioMAP Diversity Plus: BT Assay for Secreted IgG (sIgG) Biomarker Activity (AID 2284226); conditions: primary human B cells with PBMC
How it was run: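 B cells co-cultured with PBMC were dosed with chemical and secreted IgG quantified by ELISA at 24 h. Activity was fitted in the positive direction relative to DMSO as negative control and baseline.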

[11] = BSK_BT_Bcell_Proliferation: Viability Assessment in the BioMAP Diversity Plus: BT Assay for B cell Proliferation (AID 2284227); conditions: primary human B cells with PBMC
How it was run: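 Using a human primary B cell–PBMC co-culture, the assay measures total protein by sulforhodamine B absorbance as a gauge of proliferation after 72 h. Analysis followed the positive fitting direction with DMSO as baseline.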

[12] = read-out: Interleukin 17A (IL17A), IL17A (gene 3605); assay: BSK_BT_xIL17A: BioMAP Diversity Plus: BT Assay for Interleukin 17A (IL17A) Biomarker Activity (AID 2284229); conditions: primary human B cells with PBMC
How it was run: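 Chemicals were added to a human B cell and PBMC co-culture. After 24 h, secreted IL-17A was measured with Luminex xMAP. Curves were fitted in the positive direction, with DMSO wells as baseline.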

[13] = read-out: Collagen III, COL3A1 (gene 1281); assay: BSK_MyoF_CollagenIII: BioMAP Diversity Plus: MyoF Assay for Collagen III Biomarker Activity (AID 2284239); conditions: primary human lung fibroblasts
How it was run: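 Compounds are added to primary human lung fibroblasts and left for 24 hours. Collagen III is then quantified by ELISA. Analysis takes DMSO as baseline and fits increases in signal.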

[14] = read-out: Interleukin 2 (IL2), IL2 (gene 3558); assay: BSK_BT_xIL2: BioMAP Diversity Plus: BT Assay for Interleukin 2 (IL2) Biomarker Activity (AID 2284245); conditions: primary human B cells with PBMC
How it was run: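 Human B cells co-cultured with PBMC, exposed to test chemical for 24 h. Secreted IL-2 quantified by Luminex xMAP bead immunoassay; activity fitted in the positive direction relative to DMSO vehicle baseline.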

[15] = read-out: Matrix Metallopeptidase 1 (MMP1), MMP1 (gene 4312); assay: BSK_MyoF_MMP1: BioMAP Diversity Plus: MyoF Assay for Matrix Metallopeptidase 1 (MMP1) Biomarker Activity (AID 2284268); conditions: primary human lung fibroblasts
How it was run: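 MMP1 measured by ELISA 24 h after dosing primary human lung fibroblasts; cytotoxicity checked in parallel cultures by sulforhodamine B total-protein staining read at 560 nm.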

[16] = read-out: Human Leukocyte Antigen - DR isotype (HLADR), HLA-DRA (gene 3122); assay: BSK_3C_HLADR: BioMAP Diversity Plus: 3C Assay for Human Leukocyte Antigen - DR isotype (HLADR) Biomarker Activity (AID 2283019); conditions: primary human endothelial cells (HUVEC); actives raise or lower the signal
How it was run: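 Endothelial cells from human umbilical vein are treated with test chemical; after 24 h, HLA-DR levels are measured by ELISA. Data are fitted in both directions using DMSO as the baseline.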

[17] = read-out: Human Leukocyte Antigen - DR isotype (HLADR), HLA-DRA (gene 3122); assay: BSK_CASM3C_HLADR: BioMAP Diversity Plus: CASM3C Assay for Human Leukocyte Antigen - DR isotype (HLADR) Biomarker Activity (AID 2283043); conditions: primary human coronary artery smooth muscle cells; actives raise or lower the signal;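 also: cell-surface HLA-DR protein level quantified by ELISA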
[18] = read-out: Monokine induced gamma interferon (MIG), CXCL9 (gene 4283); assay: BSK_CASM3C_MIG: BioMAP Diversity Plus: CASM3C Assay for Monokine induced gamma interferon (MIG) Biomarker Activity (AID 2283048); conditions: primary human coronary artery smooth muscle cells; actives raise or lower the signal;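 also: MIG protein level measured by ELISA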
[19] = read-out: Intercellular Adhesion Molecule 1 (ICAM1), ICAM1 (gene 3383); assay: BSK_KF3CT_ICAM1: BioMAP Diversity Plus: KF3CT Assay for Intercellular Adhesion Molecule 1 (ICAM1) Biomarker Activity (AID 2283067); conditions: primary human keratinocytes with fibroblasts; actives raise or lower the signal
How it was run: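 Dose the keratinocyte/fibroblast co-culture, wait 24 h, measure ICAM-1 by ELISA, then fit increases or decreases against DMSO. Cytotoxicity is checked in parallel cultures by SRB total-protein staining.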

Measured: AC50

Nc1ccc(-c2ccc(N)c(N)c2)cc1N
active: [5] 26.6 µM | [10] 15.4 µM
not listed: [16] | [17] | [18] | [19]
inactive: all other assays above

CC(C)(C)C(O)C(Oc1ccc(-c2ccccc2)cc1)n1cncn1 (centres undefined)
active: [16] 30.6 µM | [1] 37.6 µM | [17] 31.3 µM | [4] 29 µM | [5] 20 µM | [10] 17.9 µM | [11] 29.8 µM | [13] 30.5 µM | [14] 20 µM | [15] 30 µM
inactive: all other assays above

O=C(O)CCCc1ccc(N(CCCl)CCCl)cc1
inactive: [2] | [5] | [6] | [9] | [12] | [13] | [14] | [15]
active: [16] 15.8 µM and 13.4 µM | [1] 38.9 µM and 38.6 µM | [2] 20 µM | [3] 20 µM | [17] 15.9 µM and 20 µM | [18] 30.8 µM and 20 µM | [4] 30.6 µM and 20 µM | [19] 20 µM | [5] 29.8 µM | CD40, CD40 (gene 958) 20 µM | [7] 16.4 µM and 12.2 µM | [8] 20 µM and 10.3 µM | [10] 3.48 µM and 5.7 µM | [11] 12.7 µM and 13 µM | [12] 15 µM | [13] 20 µM | [14] 35.5 µM | [15] 30.6 µM

Oc1ccc(C2(c3ccc(O)cc3)c3ccccc3-c3ccccc32)cc1
active: [16] 9.06 µM and 7.06 µM | [3] 27 µM and 24.3 µM | [17] 3.97 µM and 2.88 µM | [18] 914 nM and 799 nM | [4] 20 µM and 25.7 µM | [19] 11.9 µM and 10.4 µM | CD40, CD40 (gene 958) 11.7 µM and 12.5 µM | [6] 12.4 µM and 11.5 µM | [7] 9.89 µM and 9.81 µM | [8] 15.9 µM and 15.6 µM

CCC(C)c1cc([N+](=O)[O-])cc([N+](=O)[O-])c1OC(=O)C=C(C)C (centres undefined)
active: [16] 5.85 µM | [1] 14.5 µM | [2] 3.97 µM | [3] 9.2 µM | [17] 5.31 µM | [18] 33 µM | [19] 25 µM | [5] 12.4 µM | CD40, CD40 (gene 958) 7.96 µM | [6] 35 µM | [7] 8.87 µM | [8] 15.3 µM | [9] 20 µM | [10] 20 µM | [11] 32.6 µM | [12] 14.4 µM | [13] 5.36 µM | [14] 30.9 µM
inactive: [15]

Cc1ccc(OP(=O)(Oc2ccc(C)cc2)Oc2ccc(C)cc2)cc1 (tested in a mixture with another compound)
inactive: [2] | [3] | [17] | [18] | [19] | [6] | [11] | [13]
active: [16] 20 µM | [1] 37.5 µM | [4] 1.11 µM | [5] 4.81 µM | CD40, CD40 (gene 958) 20 µM | [7] 9.42 µM | [8] 20 µM | [9] 5.41 µM | [10] 13.5 µM | [12] 14.1 µM | [14] 20 µM | [15] 27.6 µM

N#CCCCCC#N
not listed: [9] | [10] | [11] | [12] | [13] | [14] | [15]
inactive: all other assays above

COc1ccc(CO)cc1
inactive: [16] | [3] | [17] | [18] | [4] | [19] | CD40, CD40 (gene 958) | [6] | [7] | [8]

Oc1cc(Cl)ccc1Cl
inactive: all assays above

O=c1[nH]c(Cl)c(Cl)cc1Cl
active: [15] 20 µM
inactive: all other assays above

CC(=O)/C=C/c1ccccc1
active: [16] 26.9 µM | [7] 13 µM | [9] 17.4 µM | [10] 27.2 µM | [11] 26.1 µM | [12] 20 µM | [14] 20 µM
inactive: all other assays above

C=CC(=O)OCC(CC)CCCC (centres undefined)
active: [16] 31.9 µM | [5] 0.164 µM
inactive: all other assays above

Clc1ccc(-c2ccccc2)cc1
inactive: all assays above

CC(C)COP(=O)(OCC(C)C)OCC(C)C
inactive: all assays above

O=[N+]([O-])O
inactive: [16] | [3] | [17] | [18] | [4] | [19] | CD40, CD40 (gene 958) | [6] | [7] | [8]

O=S(=O)(c1ccccc1)c1ccccc1
inactive: all assays above

From PubChem BioAssay (EPA / NIEHS)
